In PubChem BioAssay AID1159580 (chemical genetic matrix, 2015):
“And” between values parts separate entries of the source, which are not always exact repeats. Equal entries are not always repeated. Screen size: about 5,500 compounds; about 2,000 (36%) were called active. Inconclusive results (about 18%) are left out. Cut-off read from the data, not from the text of the source: active = normalized growth mostly below about 0.91 (no sharp cut-off); inconclusive = no clear call, values can overlap the other calls; inactive = mostly above about 0.92. Some of the results follow.

Experiment: chemical genetic growth profiling, strain panel (AID 1159580);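 note: tested at 20 µM; growth read once vehicle control cultures reached saturation at 30 °C; 1 = growth at the plate median or of vehicle wells; lower values mean less growth of the strain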
Details: S. cerevisiae deletion strains, growth OD

Measured: normalized growth

CCOC(=O)CSC(=S)NCc1ccc(C)cc1
inactive: locus YAR019C, strain CDC15, stronger effect = lower value 0.956 | locus YBL105C, strain PKC1, stronger effect = lower value 0.958 | locus YBR135W, strain CKS1, stronger effect = lower value 0.937 | locus YBR136W, strain MEC1, stronger effect = lower value 0.955 | locus YBR160W, strain CDC28, stronger effect = lower value 0.951 | locus YDL017W, strain CDC7, stronger effect = lower value 0.959 | locus YDL028C, strain MPS1, stronger effect = lower value 0.947 | locus YDL108W, strain KIN28, stronger effect = lower value 0.956 | locus YDL132W, strain cdc53, stronger effect = lower value 0.928 | locus YDL214C, strain PRR2, stronger effect = lower value 0.95 | locus YDR052C, strain DBF4, stronger effect = lower value 0.972 | locus YDR054C, strain cdc34, stronger effect = lower value 0.93 | locus YDR226W, strain ADK1, stronger effect = lower value 0.946 | locus YDR477W, strain SNF1, stronger effect = lower value 0.949 | locus YER123W, strain YCK3, stronger effect = lower value 0.933 | locus YER133W, strain GLC7, stronger effect = lower value 0.953 | locus YFL009W, strain cdc4, stronger effect = lower value 0.944 | locus YFL029C, strain CAK1, stronger effect = lower value 0.958 | locus YFR003C, strain YPI1, stronger effect = lower value 0.957 | locus YFR019W, strain FAB1, stronger effect = lower value 0.957 | locus YFR028C, strain CDC14, stronger effect = lower value 0.947 | locus YGR040W, strain KSS1, stronger effect = lower value 0.946 | locus YGR052W, strain FMP48, stronger effect = lower value 1.01 | locus YGR092W, strain DBF2, stronger effect = lower value 0.937 | locus YHR079C, strain IRE1, stronger effect = lower value 0.93 | locus YHR082C, strain KSP1, stronger effect = lower value 0.964 | locus YHR205W, strain SCH9, stronger effect = lower value 0.872 | locus YIL147C, strain SLN1, stronger effect = lower value 0.951 | locus YJL095W, strain BCK1, stronger effect = lower value 0.879 | locus YJL128C, strain PBS2, stronger effect = lower value 0.954 | locus YJL157C, strain FAR1, stronger effect = lower value 0.963 | locus YJL187C, strain SWE1, stronger effect = lower value 0.958 | locus YJR016C, strain ILV3, stronger effect = lower value 0.954 | locus YJR066W, strain TOR1 (second series), stronger effect = lower value 0.989 | locus YJR066W, strain TOR1, stronger effect = lower value 0.957 | locus YKL048C, strain ELM1, stronger effect = lower value 0.944 | locus YKL067W, strain YNK1, stronger effect = lower value 0.95 | locus YKL101W, strain HSL1, stronger effect = lower value 0.955 | locus YKL193C, strain SDS22, stronger effect = lower value 0.948 | locus YKL203C, strain TOR2, stronger effect = lower value 1 | locus YLR133W, strain CKI1, stronger effect = lower value 0.959 | locus YLR403W, strain SFP1, stronger effect = lower value 0.967 | locus YML070W, strain DAK1, stronger effect = lower value 0.949 | locus YMR001C, strain CDC5, stronger effect = lower value 0.946 | locus YMR205C, strain PFK2 (second series), stronger effect = lower value 0.965 | locus YMR277W, strain FCP1, stronger effect = lower value 0.957 | locus YNL006W, strain LST8, stronger effect = lower value 0.959 | locus YNL020C, strain ARK1, stronger effect = lower value 0.948 | locus YNL161W, strain CBK1, stronger effect = lower value 0.953 | locus YNL183C, strain NPR1, stronger effect = lower value 0.912 | locus YNL207W, strain RIO2, stronger effect = lower value 0.953 | locus YNL222W, strain SSU72, stronger effect = lower value 0.956 | locus YNL307C, strain MCK1 (second series), stronger effect = lower value 0.928 | locus YOL078W, strain AVO1, stronger effect = lower value 0.948 | locus YOL136C, strain PFK27, stronger effect = lower value 0.946 | locus YOR061W, strain CKA2, stronger effect = lower value 0.965 | locus YOR119C, strain RIO1, stronger effect = lower value 1.01 | locus YOR231W, strain MKK1, stronger effect = lower value 0.914 | locus YOR329C, strain SCD5, stronger effect = lower value 0.952 | locus YPL031C, strain PHO85, stronger effect = lower value 0.944 | locus YPL153C, strain RAD53, stronger effect = lower value 0.954 | locus YPL204W, strain HRR25, stronger effect = lower value 0.943 | locus YPL209C, strain IPL1, stronger effect = lower value 0.953 | locus YPR025C, strain CCL1, stronger effect = lower value 0.943 | locus YPR106W, strain ISR1, stronger effect = lower value 0.951 | locus YPR111W, strain DBF20, stronger effect = lower value 0.931 | strain NNK1, stronger effect = lower value 0.948 | strain TSCII, stronger effect = lower value 0.949
0.947 (inactive) and 0.839 (active): locus YDL101C, strain DUN1, stronger effect = lower value
active: locus YAL013W, strain DEP1, stronger effect = lower value 0.822 | locus YBR229C, strain ROT2, stronger effect = lower value 0.866 | locus YCL061C, strain MRC1, stronger effect = lower value 0.907 | locus YDL134C, strain PPH21, stronger effect = lower value 0.0516 | locus YDR150W, strain NUM1, stronger effect = lower value 0.787 | locus YEL061C, strain CIN8, stronger effect = lower value 0.216 | locus YGR078C, strain PAC10, stronger effect = lower value 0.766 | locus YHR030C, strain SLT2, stronger effect = lower value 0.0833 and 0.84 | locus YHR087W, strain rtc3, stronger effect = lower value 0.86 | locus YJR043C, strain POL32, stronger effect = lower value 0.812 | locus YJR075W, strain HOC1, stronger effect = lower value 0.82 | locus YLR039C, strain RIC1, stronger effect = lower value 0.172 | locus YLR058C, strain SHM2 (second series), stronger effect = lower value 0.909 | locus YLR085C, strain ARP6, stronger effect = lower value 0.0735 | locus YLR113W, strain HOG1, stronger effect = lower value 0.76 | locus YLR262C, strain YPT6, stronger effect = lower value 0.111 | locus YML094W, strain GIM5, stronger effect = lower value 0.493 | locus YMR219W, strain ESC1, stronger effect = lower value 0.909 | locus YMR263W, strain SAP30, stronger effect = lower value 0.853 | locus YMR307W, strain GAS1, stronger effect = lower value 0.109 | locus YNL153C, strain GIM3, stronger effect = lower value 0.665 | locus YNL298W, strain CLA4 (second series), stronger effect = lower value 0.0782 | locus YNL322C, strain KRE1, stronger effect = lower value 0.925 | locus YNR030W, strain Alg12, stronger effect = lower value 0.0728 | locus YOL006C, strain TOP1, stronger effect = lower value 0.107 | locus YPL055C, strain LGE1, stronger effect = lower value 0.618 | locus YPL241C, strain CIN2, stronger effect = lower value 0.0682 | locus YPL256C, strain CLN2, stronger effect = lower value 0.825 | locus YPR135W, strain CTF4, stronger effect = lower value 0.148
